Measured values published in PubChem BioAssay AID623992 (NMMLSC, 2012).
Measured potencies and affinities stand elsewhere. The source made the active and inactive calls.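 Rule for the calls: active = compounds whose fitted half-maximal effective concentration for blocking dye efflux is below 100 µM; inactive = the rest.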

biological target: Benomyl/methotrexate resistance protein (Candida albicans) (UniProt P28873); assay: CaMdr1 efflux pump inhibitor potency, dose response, singleplex, Cherry Pick2 set (AID 623992); conditions: S. cerevisiae AD/CaMDR1, Nile Red efflux, flow cytometry; series mostly up to 100 µM; efflux inhibition response: at the top concentration
Sequence (P28873 whole entry, looked up): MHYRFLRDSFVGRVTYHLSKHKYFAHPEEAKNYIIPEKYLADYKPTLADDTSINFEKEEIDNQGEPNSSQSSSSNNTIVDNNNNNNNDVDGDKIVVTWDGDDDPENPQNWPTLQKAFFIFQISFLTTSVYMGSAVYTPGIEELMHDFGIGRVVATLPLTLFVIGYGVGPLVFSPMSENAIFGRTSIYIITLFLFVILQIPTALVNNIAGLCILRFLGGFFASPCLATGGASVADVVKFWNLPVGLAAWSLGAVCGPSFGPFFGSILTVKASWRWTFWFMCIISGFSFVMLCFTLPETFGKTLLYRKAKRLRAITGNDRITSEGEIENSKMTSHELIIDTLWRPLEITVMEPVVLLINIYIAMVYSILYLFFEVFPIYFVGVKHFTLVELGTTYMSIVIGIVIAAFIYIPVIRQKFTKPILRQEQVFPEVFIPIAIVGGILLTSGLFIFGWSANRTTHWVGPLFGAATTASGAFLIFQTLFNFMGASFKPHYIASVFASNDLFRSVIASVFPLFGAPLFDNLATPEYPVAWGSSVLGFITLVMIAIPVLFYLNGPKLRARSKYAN

Efflux inhibition response, inactive:
Cc1ccc(-c2c[n+](CC(=O)N3c4ccccc4Sc4ccccc43)c3n2CCC3)cc1 -1.07%
COc1ncccc1C(=O)NC1CCCc2c1cnn2-c1cc(C)cc(C)c1 (stereo not given) -0.48%
CCCCCc1cc(=O)oc2c(C(CCN3CCCC(C)C3)c3ccc(N(C)C)cc3)c(OC)cc(OC)c12 (stereo not given) -1.98%
CC(C)C(=O)N1CCC2(CC1)Oc1ccc(F)cc1C(=O)C21CC(c2ccccc2)=NO1 (stereo not given) 132%
Cc1ccc2c(c1)[C@H]1[C@H](CO2)[C@H](c2ccccc2)[C@]2(C)C(=O)Nc3cc(F)c(F)cc3C(=O)N12 -0.45%
OCCN1CCN(CC/C=C2/c3ccccc3Sc3ccc(C(F)(F)F)cc32)CC1 0.63%
O=C(C1CCCN(c2ncnc3c2nc2n3CCCCC2)C1)N1CCN(c2cccc(Cl)c2)CC1 (stereo not given) -0.25%
CCN(CC)CCC(c1ccc(N(C)C)cc1)c1c(OC)cc(OC)c2ccc(=O)oc12 (stereo not given) -1.95%
Cc1cccc2sc(N(CCCN(C)C)C(=O)c3ccc(Cl)s3)nc12 -0.58%
NS(=O)(=O)c1ccc(N2N=C(c3ccc(Br)cc3)CC2c2ccc(F)cc2)cc1 (stereo not given) -1.21%
COc1cc(OC)c2ccc(=O)oc2c1C(CCN1CCCC1)c1ccc(N(C)C)cc1 (stereo not given) -0.52%
COc1ccc(S(=O)(=O)N(C)C[C@H]2Oc3c(NC(=O)NC4CCCCC4)cccc3C(=O)N([C@H](C)CO)C[C@@H]2C)cc1 122%
NC1=NC[C@H](Cc2ccc(O)cc2)N1CCCCC1CCCCC1 -0.18%
O=C(C1CCCN(c2ncnc3c2nc2n3CCCCC2)C1)N1CCN(c2ccccc2F)CC1 (stereo not given) -1.04%

outcome, inactive:
CCCCN1Cc2cc(C(=O)c3cc(F)ccc3O)cnc2NC1=O
